# According to publication PMC7826789 (International Journal of Molecular Sciences, 2021):
# Legend:
# Details in all cases: Compound Concentration (nM):1000
# ACVR2B = system: ACVR2B
# ACVRL1 = system: ACVRL1
# ADCK3 = system: T1, ADCK3
# T1 construct: gene CABC1
# ADCK4 = system: ADCK4
# AKT1 = system: AKT1
# AKT2 = system: AKT2
# AKT3 = system: AKT3
# ALK(C1156Y) = system: ALK(C1156Y)
# ALK(L1196M) = system: ALK(L1196M)
# ALK = system: ALK
# AMPK-alpha1 = system: T2, AMPK-alpha1
# T2 construct: gene PRKAA1
# AMPK-alpha2 = system: T3, AMPK-alpha2
# T3 construct: gene PRKAA2
# ANKK1 = system: ANKK1
# ARK5 = system: T4, ARK5
# T4 construct: gene NUAK1
# ASK1 = system: T5, ASK1
# T5 construct: gene MAP3K5
# ASK2 = system: T6, ASK2
# T6 construct: gene MAP3K6
# AURKA = system: AURKA
# AURKB = system: AURKB
# AURKC = system: AURKC
# AXL = system: AXL
# 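Also: KINOMEscan scanMAX binding as percent activity remaining versus control; lower means stronger binding.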
Compound,Percent Control (ACVR2B) [%],Percent Control (ACVRL1) [%],Percent Control (ADCK3) [%],Percent Control (ADCK4) [%],Percent Control (AKT1) [%],Percent Control (AKT2) [%],Percent Control (AKT3) [%],Percent Control (ALK(C1156Y)) [%],Percent Control (ALK(L1196M)) [%],Percent Control (ALK) [%],Percent Control (AMPK-alpha1) [%],Percent Control (AMPK-alpha2) [%],Percent Control (ANKK1) [%],Percent Control (ARK5) [%],Percent Control (ASK1) [%],Percent Control (ASK2) [%],Percent Control (AURKA) [%],Percent Control (AURKB) [%],Percent Control (AURKC) [%],Percent Control (AXL) [%]
Nc1ncnc2occ(-c3ccc(NC(=O)Nc4cc(C(F)(F)F)ccc4F)cc3)c12 [GW770249X],100,100,100,100,100,100,100,41,74,36,100,86,32,100,100,80,66,5.7,35,0
COc1ccc2[nH]c3c4[nH]c5ccc(OC)cc5c4c4c(c3c2c1)C(=O)NC4=O [GW296115X],44,100,100,75,72,84,98,25,70,55,44,54,71,25,83,86,57,16,17,30
Cl.O=C(Nc1ccc(Oc2ccc3[nH]c(NC(=O)c4ccco4)nc3c2)cc1)Nc1cc(C(F)(F)F)ccc1F [GW683134A],100,76,100,100,100,100,100,92,92,88,67,82,100,100,100,93,98,13,56,0
COc1ccc2cc(-c3c(-c4ccncc4)nc(-c4ccc(S(C)(=O)=O)cc4C)n3C)ccc2c1 [SB-633825],84,100,100,80,100,94,100,70,73,58,53,90,100,100,83,74,87,66,85,88
Cl.O=S1CCN(Cc2ccc(-c3ccc4ncnc(Nc5ccc(OCc6ccccc6)c(F)c5)c4c3)o2)CC1 [GW576924A],100,94,100,100,100,100,100,100,100,100,100,100,88,100,100,69,100,100,100,100
COc1cc(C=NNc2ncnc3c2cnn3-c2ccccc2)ccc1O [GW513184X],82,67,95,0,100,100,100,100,100,100,100,100,48,84,100,100,33,96,59,60
CCc1ccc(Oc2nccc(-c3c(-c4ccc(F)cc4)ncn3C3CCNCC3)n2)cc1 [SB-242719],100,97,100,100,88,100,100,100,98,96,100,99,83,100,84,66,81,100,98,100
Cl.O=C(Nc1ccc(Oc2ccc3[nH]c(NC(=O)c4ccccc4)nc3c2)cc1)Nc1cc(C(F)(F)F)ccc1F [GW709042A],100,100,100,100,90,100,100,84,92,73,56,100,95,100,100,80,82,61,37,0
COc1ccccc1-c1cc(/C=C2\C(=O)Nc3ncc(Br)cc32)cc(Br)c1O [GW442130X],100,95,100,100,93,100,100,100,100,100,100,94,100,100,98,100,25,48,80,92
C[C@@H](Oc1cc(-n2cnc3ccc(OC4CCN(C)CC4)cc32)sc1C(N)=O)c1ccccc1Cl [GSK579289A],60,100,97,20,100,100,100,82,81,87,45,100,63,19,99,66,76,94,65,67
NS(=O)(=O)c1ccc(N/N=C2\C(=O)Nc3ccc(-c4cnco4)cc32)cc1 [GW276655],100,100,100,100,84,65,100,97,100,83,95,100,65,100,100,85,70,66,65,100
NS(=O)(=O)c1ccc(N/N=C2\C(=O)Nc3ccc(C(=O)NCCc4c[nH]cn4)cc32)cc1 [GW300660X],100,100,100,100,100,100,100,92,91,100,100,100,59,80,100,65,72,55,99,100
CN(C)CCNC(=O)Nc1ccc(N(C)c2ccnc(Nc3ccc(CS(C)(=O)=O)cc3)n2)cc1.Cl [GW830900A],88,100,100,79,100,100,100,70,85,71,87,74,88,48,100,80,8.8,4.4,4.5,58
CC1=C(C(=O)Nc2ccc3[nH]ncc3c2)C(c2ccc3ccccc3c2)CC(=O)N1 (stereo not shown) [GSK270822A],86,100,100,100,17,100,100,72,77,68,76,81,100,81,98,84,39,49,62,91
COc1cc2ncnc(Nc3ccc4c(cnn4Cc4ccccc4)c3)c2cc1OC.Cl [GW282449A],100,97,100,100,100,100,100,96,100,93,100,100,88,100,100,74,100,100,87,89
COc1cccc(-n2ncc3c(N/N=C/c4ccncc4)ncnc32)c1 [GW784752X],81,3.7,100,31,100,100,100,95,91,87,100,86,79,96,100,62,69,89,94,100
CC1=C(C(=O)Nc2ccc3[nH]ncc3c2)C(c2ccc(Cl)c(Cl)c2)CC(=O)N1 (stereo not shown) [GSK299115A],69,100,99,92,100,100,100,100,100,77,67,97,100,85,98,82,45,60,56,100
Cc1cc(O)cc(C)c1/C=C/c1cncc(C(N)=O)c1 [GW435821X],7.1,2.6,100,100,96,100,100,96,88,100,100,83,85,100,100,79,85,100,100,100
O=C1Nc2ccc(C(=O)c3ccco3)cc2C1=Cc1cc(Cl)c(O)c(Cl)c1 [GW406108X],86,100,90,99,100,100,100,76,86,89,90,94,9.2,100,100,72,35,22,58,100
COc1ccc(COc2ccc(Cc3cnc(N)nc3N)cc2OC)cc1 [GW632580X],100,100,92,100,75,100,100,94,87,98,89,99,81,100,80,85,76,100,100,100
